The nature of assay [1]: BmaI1 acyl-homoserine lactone synthase inhibition – biochemical, fluorescence intensity, with counterscreen (AID 720554). As to conditions: BmaI1 enzyme assay, measured here: counterscreen fluorescence % control, concentration not given here. On the technique in general: The purpose of a counterscreen is to sort out artefacts and off-target activity.
In assay [2] the test system is acyl-homoserine lactone synthase BmaI1 (Burkholderia mallei ATCC 23344). The assay is described as above. The conditions noted are these: BmaI1 enzyme assay, stronger effect = higher value, concentration not given here.

Out of some 12,000 compounds screened, about 45 (0.4%) were called active. Cut-off read from the data, not from the text of the source: active = inhibition mostly above about 83% (no sharp cut-off); inactive = mostly below about 52%. Only a selection was taken, and actives are over-represented in it overall.

The inhibition is the relative decrease from the control value, in per cent. `COc1cc2c(cc1NC(=O)C(C)Sc1nncn1C)oc1ccccc12` (stereo unspecified): the inhibition in assay [1] is -6.5%; in assay [2] it was 16.5% (inactive).

Regarding `CNC(=O)NC(=O)C(C)N1CCc2ccccc2C1` (stereo unspecified), the values for the inhibition in assay [1] and in assay [2] were -2.5% and 2.5% (inactive), respectively.

As to `Cc1ccc(C(=O)OCC(=O)Nc2ccc(N(C)C)cc2)c(C)c1`, the inhibition was -7.5% in assay [1] and 24.5% (inactive) in assay [2].

With `Cc1cc(C)nc(SC2=C(N3CCC(C)CC3)C(=O)N(Cc3ccccc3)C2=O)n1`, the inhibition in assay [1] is 4.5%; in assay [2] it was 14% (inactive).

Consider `CN1/C(=C\C=N\NC(=O)c2cccnc2)C(C)(C)c2ccccc21`, for which the inhibition was 7% in assay [1] and 43% (inactive) in assay [2].

As for `CCN(CC)c1ccc(N=CN2CCOCC2)cc1`, the inhibition in assay [1] is -31%; in assay [2], 53% (inactive).

Take `CC1(C)CC(NCc2cc(Cl)c3c(c2)OCCCO3)CC(C)(C)N1`: the inhibition is 4.5% in assay [1] and 10% (inactive) in assay [2].

For `COC(=O)c1ccc(C(c2cc3c(cc2O)OCO3)N2CCN(c3ccccc3)CC2)cc1` (stereo unspecified), the inhibition in assay [1] is 24%; in assay [2], 83% (active).

Take `C[C@@H](C(=O)N1CCSC1=NCc1ccccc1)N1C(=O)C2CC=CCC2C1=O` (stereo partly specified): the results for the inhibition in assay [1] and in assay [2] were 4% and 8.5% (inactive), respectively.

`COC(=O)COc1cc(NO)ccc1N=O`: the inhibition in assay [1] is 4.5%; in assay [2], 88.5% (active).

Take `CNC(=O)c1sc(CN2C(=O)c3ccccc3S2(=O)=O)nc1C`: the inhibition in assay [1] is -7%; in assay [2] it was 91% (active).

`O=S1(=O)CCN2C=CSC2=N1`: the figures for the inhibition in assay [1] and in assay [2] were 11.5% and 17% (inactive), respectively.

`COc1ccccc1C(=O)NC(=O)CSc1cccc[n+]1[O-]`: the inhibition is 10% in assay [1] and 16.5% (inactive) in assay [2].

Take `CCCCN1C(=O)CC(C(=O)O)C1c1ccc(OC)cc1` (stereo unspecified): the inhibition in assay [1] was 3%; in assay [2] it was -3.5% (inactive).

`N#CC1=C(N)N(c2ccccc2)C(=O)C1`: the inhibition was 0% in assay [1] and -10.5% (inactive) in assay [2].

Consider `CC(Sc1nnc(-c2ccccc2)o1)C(=O)N(C)c1ccccc1` (stereo unspecified), for which the figures for the inhibition in assay [1] and in assay [2] were 9% and 7% (inactive), respectively.

`CN(C(=O)c1ccco1)C1(c2ccccc2Cl)CCCCC1=O` (stereo unspecified): the inhibition in assay [1] is 5.5%; in assay [2], 9.5% (inactive).

As to `O=C1NC(C(=O)O)Cc2ccccc21` (stereo unspecified), the inhibition is 9% in assay [1] and 15% (inactive) in assay [2].

As to `COc1ccccc1NC1CC(=O)N(c2cccc(Cl)c2)C1=O` (stereo unspecified), the inhibition is 10.5% in assay [1] and 17.5% (inactive) in assay [2].

Turning to `CC(C)NC(=S)NNc1ncc(C(F)(F)F)cc1Cl`, the inhibition in assay [1] was 8%; in assay [2], 89% (active).

Take `COc1ccccc1NC(=O)c1ccc(NC(=O)COC(=O)C2CCCO2)cc1` (stereo unspecified): the inhibition in assay [1] is -4.5%; in assay [2], -1.5% (inactive).

In the case of `CCN(C(=O)CSc1nnc(-c2ccccc2)c(-c2ccccc2)n1)C1CCS(=O)(=O)C1` (stereo unspecified), the results for the inhibition in assay [1] and in assay [2] were -2.5% and 6% (inactive), respectively.

For `CN(C)C(=O)CN1C(=O)c2ccccc2S1(=O)=O`, the inhibition in assay [1] was -3%; in assay [2] it was 2% (inactive).

Consider `COC(=O)Cc1c(C(=O)OC)sc(N)c1C#N`, for which the inhibition in assay [1] was 0.5%; in assay [2] it was 5.5% (inactive).

As to `COc1cccc(NC(=O)/C=N/O)c1`, the results for the inhibition in assay [1] and in assay [2] were 19.5% and 37.5% (inactive), respectively.

`CCOC(=O)c1c(N)sn(-c2ccccc2)c1=S`: the figures for the inhibition in assay [1] and in assay [2] were 14.5% and 17% (inactive), respectively.

Take `Oc1c(C(c2ccccn2)N2CCN(c3ccc(F)cc3)CC2)cc(Cl)c2cccnc12` (stereo unspecified): the inhibition in assay [1] is -13.5%; in assay [2], 0.5% (inactive).

In the case of `O=C(COc1ncnc2ccc(Br)cc12)N1CCCCC1`, the inhibition in assay [1] was 4.5%; in assay [2], 4.5% (inactive).

As for `O=C1c2ccccc2S(=O)(=O)N1Cc1cc(=O)[nH]c(=O)[nH]1`, the inhibition in assay [1] was -2.5%; in assay [2], -1% (inactive).

Turning to `COc1cccc(N2C(=O)CC(n3nc(Nc4cccc(C)c4)sc3=S)C2=O)c1` (stereo unspecified), the values for the inhibition in assay [1] and in assay [2] were 27.5% and 102% (active), respectively.

With `CN1/C(=C2\C=NN(C)P2(=S)N2CCCC2)C(C)(C)c2ccccc21` (stereo unspecified), the inhibition is 10% in assay [1] and 15% (inactive) in assay [2].

On to `Cc1ccc(S(=O)(=O)NCC(=O)OC2CCOC2=O)cc1` (stereo unspecified), for which the inhibition in assay [1] was 4%; in assay [2], -3% (inactive).

`COc1ccc(C(=O)Nc2ccc(N3CCCCC3)cc2)cc1`: the results for the inhibition in assay [1] and in assay [2] were -2% and 22.5% (inactive), respectively.

Turning to `COc1ccc(N2CCN(C(=S)Cc3ccccc3)CC2)cc1`, the inhibition in assay [1] is 5%; in assay [2] it was 8.5% (inactive).

On to `N#CCC(=O)Nc1ccc(C(=O)NCc2ccccc2)cc1`, for which the inhibition in assay [1] was 21.5%; in assay [2] it was 29.5% (inactive).

In the case of `Cc1cc(C)nc(SCC(=O)OCCN2C(=O)c3ccccc3C2=O)n1`, the inhibition in assay [1] was 9.5%; in assay [2], 18% (inactive).

For the compound `COc1ccc(NC(=O)COC(=O)C23CCC(=O)N2c2ccccc2S3)cc1` (stereo unspecified), the inhibition in assay [1] is 5%; in assay [2], -0.5% (inactive).

For the compound `Nc1ccc(S(=O)(=O)CCSS(=O)(=O)c2ccc(N)cc2)cc1`, the inhibition in assay [1] was 0.5%; in assay [2] it was 88% (active).

Consider `O=C(COC(=O)/C=C/c1ccco1)Nc1cccc(C(F)(F)F)c1`, for which the results for the inhibition in assay [1] and in assay [2] were -1% and 0.5% (inactive), respectively.

As for `N#Cc1c(N)sn(-c2ccccc2)c1=S`, the inhibition was 11.5% in assay [1] and 102% (active) in assay [2].

With `Cc1c(CN2CC=C(c3ccccc3)CC2)c(=O)n(-c2ccccc2)n1C`, the inhibition in assay [1] was -2.5%; in assay [2], 9% (inactive).

As for `Nc1nc(N)c2nc(-c3ccccc3)c(N)nc2n1`, the inhibition was 21% in assay [1] and 5% (inactive) in assay [2].

For `Oc1c(C(c2cccnc2)N2CCOCC2)ccc2cccnc12` (stereo unspecified), the inhibition in assay [1] was 28.5%; in assay [2] it was 105% (active).

Take `CC(C)NC(=S)NNc1ccccc1C(F)(F)F`: the inhibition in assay [1] is -31%; in assay [2], 14% (inactive).

For `CCCn1c(C)cc(/C=C(\C#N)C(=O)Oc2c(C)ccc(C)c2C)c1C`, the inhibition in assay [1] is 2.5%; in assay [2], 17.5% (inactive).

Regarding `Cc1cc(C(=O)CN(Cc2ccco2)S(=O)(=O)/C=C/c2ccccc2)c(C)n1C`, the figures for the inhibition in assay [1] and in assay [2] were 0.5% and 2.5% (inactive), respectively.

As to `Nc1nnc(-c2cccs2)c(=O)n1N`, the inhibition in assay [1] was 70.5%; in assay [2], 20% (inactive).

Regarding `Nc1ccc(S(=O)(=O)c2ccc(N)cc2)cc1`, the inhibition is 6% in assay [1] and -2.5% (inactive) in assay [2].

The values are drawn from PubChem BioAssay AID720554 (ICCB-Longwood Screening Facility, Harvard Medical School, 2013).
